According to PubChem BioAssay AID686979 (National Center for Advancing Translational Sciences (NCATS), 2013):
Hit rate of the full screen: of about 420,000 compounds, about 50,000 (12%) were called active. Another 26% or so got no clear call; they are omitted. Shown is part of a subset that was picked to be rich in actives. Where a call stands in place of a potency, no number is given. Unmarked numbers belong to inactive results. Calls come from the whole dose curve; as a rule, active = well fitted inhibition curve with a large enough effect; inconclusive = small, poorly fitted or top-dose-only effect; inactive = flat fitted curve, though single readings scatter.

Experiment: qHTS for Inhibitors of human tyrosyl-DNA phosphodiesterase 1 (TDP1): qHTS in cells in presence of CPT; note: nearly all actives have a fitted effect of over 55% in size
Conditions: chicken DT40 Tdp1-/-;hTDP1 cells + 20 nM CPT, ATP luminescence, 48 h; series mostly up to 46.2 µM
Summary of the method: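 Cell growth measured by CellTiter-Glo luminescence after a minimum 48 h, 37 C compound exposure with 20 nM CPT in Tdp1-knockout DT40 cells stably expressing hTDP1, seeded 400/well; qHTS titration format.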
Potency is the fitted concentration of half-maximal effect.

Row | Structure (SMILES) | Potency | activity change, negative = growth inhibition
1 | C/C(=N\N1CCN(Cc2ccc(C)cc2)CC1)c1ccco1 | inactive | –
2 | O=C(C1COc2ccccc2O1)N(Cc1cccnc1)c1nc2c(F)cc(F)cc2s1 (stereo not given) | inactive | –
3 | Cc1ccc(N(C(=O)CNC(=O)c2ccco2)C(C(=O)NC2CCCC2)c2ccncc2)cc1 (stereo not given) | inactive | –
4 | O=S(=O)(c1ccccc1)N1CCc2ccccc21 | inactive | –
5 | COC(=O)C1=C(C)N(Cc2ccccc2)C(=NCCCOC(C)C)N[C@H]1c1ccccc1 | 6.51 µM (active) | –
6 | CCOc1ccc(C(C(=O)NCCOC)N(CCOC)C(=O)CCC(=O)Nc2ccccn2)cc1 (stereo not given) | inactive | –
7 | O=C(COC(=O)c1ccccc1OCCOc1ccccc1)Nc1cccc(Br)c1 | inactive | –
8 | CC(C)(C)c1ccc(C(CC(=O)O)NS(=O)(=O)Cc2ccccc2)cc1 (stereo not given) | inactive | –
9 | Cc1csc(-c2coc3cc(O[C@@H]4O[C@H](CO)[C@@H](O)[C@@H](O)[C@H]4O)ccc3c2=O)n1 | – | 8.48% [at 9.04 µM]
10 | O=C(NC1CC(=O)N(c2ccc(F)cc2)C1)C1CCCCC1 (stereo not given) | inactive | –
11 | CCN(CC)c1ccc2c(Nc3ccccc3)c(C=O)c(=O)oc2c1 | inactive | –
12 | CCOc1ccc2c(=O)c(-c3ccc4c(c3)OCCCO4)c(C)oc2c1 | 18.4 µM (active) | –
13 | O=C(Nc1nnc(CCOCCOCCc2nnc(NC(=O)c3ccco3)s2)s1)c1ccco1 | inactive | –
14 | CCc1nc(-c2cc(S(=O)(=O)N3CCN(c4ccc(OC)cc4)CC3)ccc2OC)no1 | inactive | –
15 | c1ccc(-n2cccc2)c(N2CCCCC2)c1 | inactive | –
16 | COc1ccc(-c2nc(CS(=O)CC(=O)NCc3ccccn3)c(C)o2)cc1 (stereo not given) | 18.4 µM (active) | –
17 | O=C(CSc1n[nH]c(-c2cccs2)n1)N1CCCCC1 | inactive | –
18 | COCCCNC(=O)C1CC(=O)N(CCc2ccc(F)cc2)C1 (stereo not given) | inactive | –
19 | O=C(Cc1ccc(Cl)cc1)c1ccccc1 | inactive | –
20 | Cc1ccc(S(=O)(=O)NC(C(=O)N2CCOCCOCCOCCOCC2)c2ccccc2)cc1 (stereo not given) | inactive | –
21 | CCOc1ccc(S(=O)(=O)NCCC(=O)NNC(=O)c2ccc(F)cc2)cc1 | inactive | –
22 | CCOC(=O)/C=c1\s/c(=C\c2ccc(C#N)cc2)c(=O)n1CC(=O)Nc1cccc(C)c1C | 1.3 µM (active) | –

Row | Structure (SMILES) | Potency | activity change, negative = growth inhibition
23 | COc1cccc(N2CC(NC(=O)/C=C\c3ccccc3)CC2=O)c1 (stereo not given) | inactive | –
24 | CCc1ccccc1NC(=O)Cc1cn(C)c2ccccc12 | inactive | –
25 | Cc1ccc(OCCCC(=O)Nc2ccc(S(=O)(=O)Nc3cc(C)nc(C)n3)cc2)cc1 | inactive | –
26 | CC1(C(=O)NCc2ccccc2)CN(S(C)(=O)=O)CC(=O)N1CC(F)(F)F (stereo not given) | inactive | –
27 | O=C1C2C3C=CC(C3)C2C(=O)N1c1ccc(S(=O)(=O)Nc2nccs2)cc1 (stereo not given) | inactive | –
28 | CCc1nccn1CCC(=O)N1CCCC(N2CCN(c3ccccc3F)CC2)C1 (stereo not given) | inactive | –
29 | COc1ccc(N2CCN(C(=O)c3cccs3)CC2)cc1 | inactive | –
30 | O=S(=O)(/N=C(/Nc1ccccn1)c1ccccc1)c1ccc(Cl)cc1 | inactive | –
31 | O=C(C[n+]1cc(-c2ccc(Cl)c(Cl)c2)n2c1CCC2)c1cccs1 | 10.3 µM (active) | –
32 | COC(=O)c1ccccc1NC(=O)CSc1nc2c(c(=O)[nH]1)CCC2 | inactive | –
33 | CCCNC(=O)C1(C)CCCN(Cc2cccc(C(F)(F)F)c2)C1 (stereo not given) | 18.4 µM (active) | –
34 | CC1CC1C(=O)OCC(=O)Nc1cccc(F)c1 (stereo not given) | inactive | –
35 | CCOc1ccccc1NC(=S)N1CCN(c2cccc(C)c2C)CC1 | 11.6 µM (active) | –
36 | Cc1ccccc1OCC(=O)Nc1c(C(=O)Nc2ccccc2F)oc2ccccc12 | inactive | –
37 | CN(C)c1ccc(/C=c2\[nH]c(=O)/c(=C/c3ccc(N(C)C)cc3)[nH]c2=O)cc1 | inactive | –
38 | CC(=O)Nc1c(-c2ccc(C)cc2)nc2ccc(Cl)cn12 | inactive | –
39 | Cc1cccc(NS(=O)(=O)c2ccc(-c3cnc(C4CC4)o3)cc2)c1 | 0.731 µM (active) | –
40 | Cc1nn2c(=O)cc(COC(=O)c3ccccc3NC(=O)COc3ccccc3C)nc2s1 | inactive | –
41 | CCOc1ccc(N(CC(=O)NCc2ccc(OC)cc2)S(=O)(=O)c2c(C)noc2C)cc1 | inactive | –
42 | O=[N+]([O-])c1ccc(N2CCNCC2)cc1NCc1cccnc1 | inactive | –
43 | CCN(CC)C(=O)CSc1nc2ccsc2c(=O)n1Cc1ccccc1Cl | 18.4 µM (active) | –
44 | CC(C)(C)OC(=O)NC(Cc1ccccc1)C(=O)NC(CSC1CCCCO1)C(=O)NN (stereo not given) | inactive | –

Row | Structure (SMILES) | Potency | activity change, negative = growth inhibition
45 | O=C(CCSCc1cccc(F)c1)NCc1ccccc1 | inactive | –
46 | Cc1ccc(NC(=O)CCC(=O)c2ccc(Br)cc2)cc1 | inactive | –
47 | CCOC(=O)N1CCN(S(=O)(=O)c2ccc(C(=O)Nc3ccc(F)cc3F)cc2)CC1 | 2.59 µM (active) | –
48 | O=C(CSc1nnc2c(n1)[nH]c1ccccc12)NC1CCCCC1 | inactive | –
49 | CCN(CC)c1ccc(NC(=O)c2ccc(Cl)nc2)cc1 | 2.91 µM (active) | –
50 | O=C1CC2(CCCC2)C(=O)N1CN1CCN(S(=O)(=O)c2ccc(F)cc2F)CC1 | inactive | –
51 | CC1CN(S(=O)(=O)c2cccc(C(F)(F)F)c2)CN1C(=O)N1CCOCC1 (stereo not given) | inactive | –
52 | CCOC(=O)c1ccc(NC(=O)c2c(NCc3cccs3)sc3c2CCCC3)cc1 | 16.4 µM (active) | –
53 | O=C(CSc1nnc(N2CCOCC2)n1-c1cccc(F)c1)N1CCN(c2ccccn2)CC1 | inactive | –
54 | CC(C)CCNC(=O)C(C)N(C(=O)Cn1nnc(-c2ccc(F)cc2)n1)C1CCCC1 (stereo not given) | inactive | –
55 | CC12CCC(C(=O)N(NC(=O)c3ccccc3O)C1=O)C2(C)C (stereo not given) | 20.6 µM (active) | –
56 | Cn1c2ccccc2c(=O)c2c(=O)n(Cc3ccco3)c(COc3ccccc3)nc21 | 18.4 µM (active) | –
57 | CCc1cc(=O)oc2c(C)c(OCC(=O)N3CC[C@@]4(O)CCCC[C@H]4C3)ccc12 | inactive | –
58 | CCn1cc(C(=O)NCC(=O)NC(C)(C)CO)c(=O)c2cc3c(cc21)OCO3 | inactive | –
59 | CC(NC(=O)c1cccc(S(=O)(=O)N2CCc3ccccc3C2)c1)c1ccco1 (stereo not given) | inactive | –
60 | O=C(Nc1ccccc1N1CCCCC1)c1cccc(F)c1 | inactive | –
61 | CCOC(=O)c1cccc(NC(=O)c2ccc(F)cc2F)c1 | inactive | –
62 | Cc1nn(CC(=O)N2CCN(c3cccc(C(F)(F)F)c3)CC2)c(=O)c2cc3sccc3n12 | inactive | –
63 | CCOC(=O)c1cc(-c2ccc(OC)c(S(=O)(=O)Nc3ccc(OC)cc3OC)c2)on1 | inactive | –
64 | CC(C)(C)c1cc[n+](-c2[nH]c(=O)sc2/C=N/N=C(\[O-])c2ccccc2)cc1 | inactive | –
65 | CC(=O)Nc1ccc(S(=O)(=O)N2CCC(NC(=O)c3ccccc3)CC2)cc1 | inactive | –
